Most compounds without a hit are left out; they make up all but 12% or so of the library.
Insulin prom inh: TRM-6 insulin promoter activity inhibition; TRM-6 cells (human fetal islet line), insulin promoter-eGFP reporter, imaging; reporter expression induced with tamoxifen; 130,000 compounds, 0.9% hits; inhibition, % at 2 µM; AID 1273;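 active means inhibition above the mean plus 3 SD, with well images judged a real hit on visual review, cut at about 60% in these data, passing the limit was not always enough; inconclusive means inhibition over the cutoff but images rejected on review; inactive means inhibition not above the cutoff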
WT yeast gro inh: growth inhibition of WT yeast, mitochondrial fusion screen. mitochondrial fusion phenotypic screen, WT strain. inhibition, % at 10 µM. 190,000 compounds, 2.1% hits; in the data active means inhibition above about 58%; tested in S. cerevisiae
Cl transport mod: modulates chloride dependent transport by human KCC2; Q9H2X9; KCC2 cells, thallium flux FluoZin-2 fluorescence; B-score of Tl+ flux slope (higher = more flux/activation; lower = inhibition) at 10 µM; 190,000 compounds, 2.2% hits; AID 1456;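 active means thallium flux slope and its plate-corrected score both differing from the plate sample mean at a set confidence after two filtering rounds, in either direction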;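 further: slope of fluorescence scaled to starting intensity during 10 to 20 s after thallium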
Target sequence (Q9H2X9 whole entry, looked up): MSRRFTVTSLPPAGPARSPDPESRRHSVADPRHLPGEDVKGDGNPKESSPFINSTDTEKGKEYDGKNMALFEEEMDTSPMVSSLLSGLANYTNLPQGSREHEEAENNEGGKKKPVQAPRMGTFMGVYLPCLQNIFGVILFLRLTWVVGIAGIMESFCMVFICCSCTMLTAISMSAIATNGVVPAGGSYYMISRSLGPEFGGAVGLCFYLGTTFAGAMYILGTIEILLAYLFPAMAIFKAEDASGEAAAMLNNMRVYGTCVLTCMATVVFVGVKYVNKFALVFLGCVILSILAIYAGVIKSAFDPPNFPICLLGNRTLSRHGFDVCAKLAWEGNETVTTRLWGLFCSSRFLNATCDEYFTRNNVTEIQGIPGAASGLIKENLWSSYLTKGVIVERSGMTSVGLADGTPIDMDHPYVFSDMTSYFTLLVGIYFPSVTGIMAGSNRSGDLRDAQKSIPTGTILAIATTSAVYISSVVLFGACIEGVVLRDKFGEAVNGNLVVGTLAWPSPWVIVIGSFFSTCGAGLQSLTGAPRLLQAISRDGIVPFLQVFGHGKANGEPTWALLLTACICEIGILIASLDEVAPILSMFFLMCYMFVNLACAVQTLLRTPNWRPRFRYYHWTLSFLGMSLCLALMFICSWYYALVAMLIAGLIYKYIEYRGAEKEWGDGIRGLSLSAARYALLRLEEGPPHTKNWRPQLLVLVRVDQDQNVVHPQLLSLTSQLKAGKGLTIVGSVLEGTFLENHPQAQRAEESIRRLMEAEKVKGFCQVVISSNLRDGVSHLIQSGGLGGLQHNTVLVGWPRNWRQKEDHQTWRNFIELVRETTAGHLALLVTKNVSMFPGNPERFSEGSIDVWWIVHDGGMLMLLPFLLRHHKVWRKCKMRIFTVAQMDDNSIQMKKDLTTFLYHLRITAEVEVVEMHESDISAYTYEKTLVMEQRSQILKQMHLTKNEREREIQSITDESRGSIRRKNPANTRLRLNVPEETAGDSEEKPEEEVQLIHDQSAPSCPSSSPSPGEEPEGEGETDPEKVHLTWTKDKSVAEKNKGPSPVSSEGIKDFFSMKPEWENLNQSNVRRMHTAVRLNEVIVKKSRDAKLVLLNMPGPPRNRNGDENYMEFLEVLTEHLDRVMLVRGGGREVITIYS
Lmaj promast: reduces viability of Leishmania major promastigotes | inhibition, % at 10 µM | 200,000 compounds, 9% hits | resazurin fluorescence viability; in the data active means inhibition above about 50%;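 further: promastigotes grown with compound for 44 hours at 28 °C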
Insulin prom up: MIN6 insulin promoter up-regulation | 190,000 compounds, 0.3% hits | z-score at 5 µM | AID 1625 | MIN6 insulin promoter-GFP reporter, high-content imaging; active compounds read high;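 active means z-score above 3 at 5 µM with at least 500 cells counted in the well; inconclusive means wells under 500 cells, flagged as cytotoxic or low count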
ROMK primary: modulates human ROMK potassium channel activity; P48048; Tet-inducible ROMK, thallium flux fluorescence; actives lie on both sides; 130,000 compounds, 2% hits; B-score at 10 µM;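 active means signal ratio slope over the read window, or its plate-corrected B-score, at least 3 SD from the plate mean, either direction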;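 further: B-score of the F/F0 ratio slope over 7 to 12 s after thallium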
* marks the source's active call; other numbers are inactive results; ? = inconclusive; / = no result shown.

SMILES | Insulin prom inh | WT yeast gro inh | Cl transport mod | Lmaj promast | Insulin prom up | ROMK primary
Cc1c(C(=O)O)sc2nc(SCC(=O)Nc3ccc(S(=O)(=O)NC(C)(C)C)cc3)[nH]c(=O)c12 | -8 | -12 | 0.64 | -9 | 1.2 | -0.58
O=S1(=O)c2ccccc2N=NN1Cc1ccc(Cl)c(Cl)c1 | / | -5 | 0.6 | -2 | -0.47 | 0.45
Cc1ccc(C)n1-c1ccc(NC(=O)c2ccccc2)cc1 | 35 | -1 | -2 | 58* | 0.08 | -2.1
O=c1cc(N2CCCCC2)c(-c2ccccc2)nn1Cc1ccccc1Cl | -18 | 88* | -0.83 | 38 | / | /
CC1CCCc2sc3nc(N4CCN(CCO)CC4)n4ncnc4c3c21 (stereo not drawn) | / | 16 | -2.6 | 91* | -0.89 | -0.59
CCCc1cc(NCCCCO)n2c(nc3ccccc32)c1C#N | 79* | 6 | / | 14 | -0.08 | -0.26
COc1cc2c(cc1NC(=O)CSc1nnc(Cc3cccs3)n1Cc1ccco1)oc1ccccc12 | / | 9 | / | 91* | / | 0.35
COc1ccc(C2C(C#N)=C(N)N(c3cccnc3)C3=C2C(=O)CCC3)cc1Cn1cc([N+](=O)[O-])cn1 (stereo not drawn) | / | -18 | -0.45 | 89* | -0.07 | -0.58
O=C1[C@@H]2Cc3c([nH]c4ccccc34)[C@@H](c3ccccc3)N2C(=O)[C@@H]2Cc3c([nH]c4ccccc34)[C@@H](c3ccccc3)N12 | -86 | -5 | -0.95 | 76* | -2.1 | 0.37
COC(=O)NCc1cc2cc(Cl)ccc2[nH]1 | 38 | 18 | -0.54 | 0 | 2.2 | /
O=C(COC(=O)c1ccc2[nH]c3c(c2c1)CCCC3)Nc1ccccc1 | 19 | -2 | 0.31 | 88* | -1.1 | -0.24
O=C(Nc1ccc(O)cc1)c1ccc2c(c1)C(=O)N(Cc1ccco1)C2=O | 49 | -5 | -1.1 | 61* | -0.41 | -0.56
O=C(CCc1ccc(S(=O)(=O)N2CCOCC2)cc1)N1CCc2ccccc2C1 | 7 | -9 | -0.12 | 4 | 0.18 | -0.86
COc1ccc(-n2c3c(cc(C(=O)NNc4ccccc4)c2=O)C(=O)CC(C)(C)C3)cc1 | / | 30 | 1.7 | 60* | -0.97 | 1.3
Cc1ccc(NC(=O)C2CCCN(S(=O)(=O)c3cccs3)C2)cc1 (stereo not drawn) | -70 | 4 | -0.44 | 9 | -0.2 | /
C=C1C(=O)[C@@]23[C@H](O)C[C@@H]4C(C)(C)CC[C@H](O)[C@@]4(C)[C@@H]2CC[C@@H]1[C@H]3O | -105 | -12 | -0.46 | 100* | ? | -2.9
O=C(Nc1nc2ccccc2[nH]1)c1ccccc1[N+](=O)[O-] | -22 | 0 | 0.086 | 23 | -0.1 | -0.5
CCOCCCn1c(=S)[nH]c2cc(C(=O)N3CCOCC3)ccc2c1=O | / | -18 | -0.58 | -6 | 0.83 | 0.27
COC(=O)c1ccc(-c2noc(CN3C[C@H]4CC[C@H]3C4)n2)cc1 | / | -4 | / | 98* | -0.09 | 0.041
Cc1ccc(C)c(NC(=S)NNC(=O)c2cc3c(s2)CCC(C)C3)c1 (stereo not drawn) | / | 4 | 28* | 2 | -0.33 | /
Cc1ccc(C)c(NC(=S)N2CCCCCC2)c1 | / | 1 | 0.44 | -6 | / | /
Clc1ccc(/C=N/NC2=Nc3cccc4cccc2c34)cc1 | / | -5 | 0.64 | -1 | 2.3 | /
OC(COCc1ccc2c(c1)OCO2)CN1CCC(Cc2ccccc2)CC1 (stereo not drawn) | / | 44 | -3.1 | 87* | -0.65 | /
O=C(COC(=O)C1=Cc2ccccc2OC1)NCc1ccco1 | / | -20 | -2 | -9 | 0.2 | -0.12
COc1ccc(/C=C/C(=O)c2oc3ccc(F)cc3c2C)cc1 | -6 | 0 | 1.5 | 3 | 0.07 | 0.66
SMILES | Insulin prom inh | WT yeast gro inh | Cl transport mod | Lmaj promast | Insulin prom up | ROMK primary
O=C1CSC2=NCN(c3ccc4c(c3)OCO4)CN12 | / | -9 | 0.92 | 14 | 0.05 | 0.07
CCN(CC)S(=O)(=O)c1ccc(-c2nnc(SCC(=O)Nc3cc(OC)cc(OC)c3)o2)cc1 | 4 | -7 | / | -9 | -0.43 | 0.14
O=C(Nc1ccc([N+](=O)[O-])cn1)C1CCCCC1 | -6 | -2 | 1.1 | -6 | 0.44 | /
COc1ccc(OC)c(C(=O)c2ccc(C(=O)Nc3cccc4ccccc34)cc2)c1 | 32 | 13 | 1.1 | 55* | 0.41 | 0.064
Cc1noc(C)c1S(=O)(=O)N1CCC(C(=O)NC2CCCc3ccccc32)CC1 (stereo not drawn) | -29 | 2 | 0.8 | 60* | -0.85 | 0.95
CCOc1ccc(N2C(=O)CC(SC(=NC)Nc3ccc4c(c3)OCO4)C2=O)cc1 (stereo not drawn) | / | -3 | 0.069 | -5 | -0.86 | 0.92
O=C(Nc1ccc(Cl)cn1)C1CC1 | 20 | 3 | -0.064 | -1 | -0.01 | -0.17
O=C1C(Nc2ccccc2)=C(NS(=O)(=O)c2ccccc2)C(=O)c2ccccc21 | 32 | 17 | 0.63 | 0 | -0.13 | 0.84
N#Cc1c(N2C(=O)Nc3ccccc3N2O)sc2c1CCCC2 | 33 | -8 | -0.18 | -3 | -0.35 | 0.31
Cc1cc(C(=O)N/N=C/C(Cl)=C/c2ccccc2)c(C)o1 | / | / | 0.98 | / | / | /
C=CCNC(=O)c1ccc(OC)cc1 | / | / | 0.071 | / | 0.1 | /
O=C1ON=C(c2ccccc2)/C1=C/c1ccc(OS(=O)(=O)c2ccccc2)cc1 | 26 | -6 | -0.12 | -4 | -0.04 | /
O=C(CSc1nnc(-c2ccccc2)n1C1CCCCC1)N1CCCC1 | -56 | 7 | -0.38 | -6 | -0.92 | /
COC(=O)c1cc(C#N)c(NCc2ccc(Cl)cc2Cl)nc1C | 3 | 5 | 2.3 | -5 | -0.42 | /
Nc1nc(SCC(=O)Nc2cc(C(F)(F)F)ccc2N2CCOCC2)n[nH]1 | -136 | -6 | 0.33 | -9 | -0.18 | 0.007
N#C/C(=C\c1ccccc1)C(=O)OCC(=O)N1CCCC1 | / | 6 | 1.1 | -7 | 0.96 | -0.22
COc1ccc(/C=C/C(=O)c2cc(F)ccc2OC(=O)c2ccc(OC)c(OC)c2)cc1OC | -36 | 22 | -1.4 | 92* | -0.88 | 0.0049
COc1cc2nc(NCCCN3CCN(C)CC3)n3nc(-c4ccccc4)nc3c2cc1OC | / | 16 | / | 101* | -0.47 | -1.1
COc1ccc(CCN(C(=O)c2cccc(F)c2)C2CC(=O)N(c3ccc(OC)cc3)C2=O)cc1 (stereo not drawn) | -50 | -16 | / | 72* | 1 | /
COc1ccc(CC(=O)Nc2cccc(-c3ccc4nncn4n3)c2)cc1OC | / | -6 | 0.026 | 1 | -0.69 | -0.57
CNc1nc2cc([N+](=O)[O-])c([N+](=O)[O-])cc2nc1NC | / | 4 | -0.58 | 3 | ? | /
CC(=O)Nc1ccc(OCC(O)Cn2c3ccccc3c3ccccc32)cc1 (stereo not drawn) | 13 | 41 | -2.2 | 85* | -0.32 | -0.2
O=Nc1c(O)n(Cc2ccc(Cl)c(Cl)c2)c2ccccc12 | 8 | 2 | 0.18 | 77* | -0.14 | /
COc1ccc(-c2onc(C)c2-c2cnn(-c3ccccc3)c2)c(O)c1C | / | 37 | -0.17 | 84* | / | -0.3
Cc1cc([N+](=O)[O-])nn1CCCC(=O)Nc1ccc(Cl)cc1Cl | / | -17 | -0.64 | 3 | -0.6 | -0.017
CCOc1ccccc1OCCCC(=O)N1CCN(S(=O)(=O)c2cccc(F)c2)CC1 | / | -6 | 1.1 | -2 | 0.39 | 0.072
COc1ccc(/C=C/CN2CCN(Cc3ccc(F)cc3)C(CCO)C2)cc1 (stereo not drawn) | / | -8 | 0.92 | 68* | 0.1 | -1.6

Screening results deposited in PubChem BioAssay by several laboratories.
